PLK1 PBD block = qHTS for Inhibitors of PLK1-PDB (polo-like kinase 1 - polo-box domain): Primary Screen. Plk1 PBD binding of FITC phosphopeptide, fluorescence polarization. Potency, µM, for inactives: max response, negative = inhibition, usual class: inhibitors. actives 2.8% (n = 360,000); note: series mostly up to about 57 µM; % is set by controls: 0 for no effect and ±100 for the full control effect; nearly all actives have a fitted effect of over 65% in size
VDR inh = Inhibitors of the vitamin D receptor (VDR): qHTS | Vitamin D3 receptor (Homo sapiens), P11473 | VDR-SRC2-3 peptide fluorescence polarization, 2 h | Potency, µM, inactives show max response, negative = inhibition, usual class: inhibitors | actives 0.93% (n = 400,000); note: % is set by controls: 0 for no effect and ±100 for the full control effect
Target sequence (P11473 whole entry, looked up): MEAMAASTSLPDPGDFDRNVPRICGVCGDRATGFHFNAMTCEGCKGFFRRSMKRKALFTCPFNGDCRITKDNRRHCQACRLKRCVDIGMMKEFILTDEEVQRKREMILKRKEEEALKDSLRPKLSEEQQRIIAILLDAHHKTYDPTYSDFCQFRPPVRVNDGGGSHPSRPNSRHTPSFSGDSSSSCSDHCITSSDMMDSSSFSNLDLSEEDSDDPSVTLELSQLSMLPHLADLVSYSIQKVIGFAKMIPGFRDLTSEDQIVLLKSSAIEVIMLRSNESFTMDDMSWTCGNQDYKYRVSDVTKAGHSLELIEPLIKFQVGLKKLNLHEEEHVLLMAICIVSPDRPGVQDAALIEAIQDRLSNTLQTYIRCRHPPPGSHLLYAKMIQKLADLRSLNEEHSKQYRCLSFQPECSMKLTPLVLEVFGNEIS
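Signal is fluorescence polarization, reporting how far test compounds block the interaction of VDR with the SRC2-3 coregulator peptide after a 2 h room-temperature incubation.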
G9a block = qHTS Assay for Inhibitors of Histone Lysine Methyltransferase G9a | Histone-lysine N-methyltransferase EHMT2 (Homo sapiens), Q96KQ7 | G9a H3K9 monomethylation, AlphaScreen, 2 h | Potency, µM (highest dose often 102 µM), inactives show top-dose activity, negative = inhibition, usual class: inhibitors | actives 8.8% (n = 350,000); note: % is set by controls: 0 for no effect and ±100 for the full control effect; nearly all actives have a fitted effect of over 75% in size
Target sequence (Q96KQ7 913-1193 limits assumed): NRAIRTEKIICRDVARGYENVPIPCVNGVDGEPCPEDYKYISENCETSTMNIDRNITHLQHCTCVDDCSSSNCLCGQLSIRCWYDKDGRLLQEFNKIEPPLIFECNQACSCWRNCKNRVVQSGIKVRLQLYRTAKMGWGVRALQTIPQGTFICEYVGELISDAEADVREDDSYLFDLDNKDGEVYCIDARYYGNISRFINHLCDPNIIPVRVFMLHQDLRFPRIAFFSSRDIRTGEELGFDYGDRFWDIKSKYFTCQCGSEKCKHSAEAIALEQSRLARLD
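G9a (20 nM) preincubated 15 min RT with compounds, then 500 nM biotinylated H3K9 peptide and 20 uM SAM added; 2 h RT reaction. Monomethyl-H3K9 product detected by AlphaScreen with anti-H3K9me1 antibody, streptavidin donor and anti-rabbit IgG acceptor beads.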
BAZ2B inh = qHTS Assay for Inhibitors of BAZ2B | Potency, µM (top dose mostly 114 µM), for inactives: at the highest dose activity change, negative = inhibition, hits mostly inhibitors | actives 4.4% (n = 360,000) | AID 504333, 2011 | AlphaScreen BAZ2B-H3K14Ac peptide displacement; note: % is set by controls: 0 for no effect and ±100 for the full control effect; nearly all actives have a fitted effect of over 60% in size
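AlphaScreen displacement of biotin-H3(5-23)K14Ac peptide (50 nM final) from BAZ2B (50 nM final) in PBS pH 7.4, 0.01% Tween-20; complex preformed 30 min RT, then compounds (top 110 uM) 30 min RT, beads 20 min dark.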
HP1b binding inh = HTS for Inhibitors of HP1-beta Chromodomain Interactions with Methylated Histone Tails; Chromobox protein homolog 1 (Homo sapiens), P83916; AlphaScreen HP1-beta / biotin-H3K9me3 peptide binding; Potency, µM (titrated, usually from 114 µM), inactives show at the highest dose activity change, negative = inhibition, actives largely listed as inhibitors; actives 0.56% (n = 390,000); note: nearly all actives have a fitted effect of over 70% in size
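AlphaScreen: HP1-beta (50 nM) preformed 30 min with biotin-H3(1-18)K9me3 peptide (50 nM) in PBS pH 7.4, 0.01% Tween-20. Compound added for 30 min at RT, then streptavidin donor/nickel chelate acceptor beads (10 ug/mL) for 30 min.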
JMJD2A Tudor inh = qHTS Assay for Inhibitors of JMJD2A-Tudor Domain; Lysine-specific demethylase 4A (Homo sapiens), O75164; AlphaScreen JMJD2A-Tudor / H3K4me3 peptide binding; Potency, µM (top dose mostly 114 µM), without a hit: at the top dose activity change, negative = inhibition, most hits filed as inhibitors; actives 4.4% (n = 390,000); AID 504339, 2011; note: % is set by controls: 0 for no effect and ±100 for the full control effect; nearly all actives have a fitted effect of over 50% in size
Numbers without * were called inactive; ? = inconclusive; nt = not tested or not shown; [ ] = another dose, or the depositor's remark. Shown are actives, neighbours in structure and some others; about 11% of the full set was active somewhere. Calls come from the whole dose curve; as a rule, active = well fitted curve in the direction sought with a large enough effect; inconclusive = small, poorly fitted or top-dose-only effect, or another doubt; inactive = no such curve, though single readings can be large; an effect the other way counts as inactive or inconclusive. Potency is the fitted concentration of half-maximal effect.

SMILES	PLK1 PBD block	VDR inh	G9a block	BAZ2B inh	HP1b binding inh	JMJD2A Tudor inh
CCCCC/C=C\C/C=C\C/C=C\CCCCC(=O)NCCCC(=O)O	nt	-13.7%	nt	nt	nt	nt
COc1ccc(C2(CNS(=O)(=O)c3ccccc3)CCOCC2)cc1	2.1%	9.5%	11.2%	-4.3%	20.4%	-28.6%
CN(C)c1cc2c(c(N(C)C)c1)C(=O)c1ccccc1C2=O	-7.4%	2.6%	10µM*	8.91µM*	?	?
CC(C)C[C@H](NC(=O)[C@H](CCC(N)=O)NC(=O)[C@H](CCCCN)NC(=O)[C@H](CCC(N)=O)NC(=O)[C@@H](N)CCC(=O)O)C(=O)N[C@@H](CCC(N)=O)C(=O)O	nt	3.8%	16.0%[59 µM]	nt	nt	nt
COc1ccc(CNC(=O)Cn2nc(C)c3c(C)n(-c4ccccc4)nc3c2=O)cc1OC	nt	4.0%	-24.4%[59 µM]	-34.1%	?	-7.4%
Cc1sc2nc(CSC(C)C(=O)Nc3ccc(C(N)=O)cc3)[nH]c(=O)c2c1C (stereo not given)	-11.2%	-5.4%	8.7%[2.33 µM]	-6.2%	21.7%	-13.8%
c1ccc2c(CN3CCSCC3)cccc2c1	-12.9%	-4.6%	-5.3%[0.501 µM]	?	?	20µM*
COc1ccc(-c2oc3cccnc3c2/C=C/c2ccc(OC)c(OC)c2)cc1	-6.4%	-7.7%	71.6%	10.6%	113.3%	69.8%
CC(/C=C1\SC(=O)N(CCCC(=O)O)C1=O)=C\c1ccccc1	-4.4%	-12.6%	-12.7%[59 µM]	-27.7%	21.1%	-14.5%
O=C(NCc1ccc2c(c1)OCO2)c1nc(S(=O)(=O)Cc2ccccc2F)ncc1Cl	13.4µM*	-11.0%	17.8µM*	-36.1%	36.8%	6.2%
CCCc1c(C(=O)OCC)nnc2c(-c3ccccc3)c(C)nn12	nt	-10.8%	7.5%[59 µM]	-20.6%	34.7%	-7.8%
Cc1cccc(-c2nc(CN3CCCC(C(=O)N4CCN(c5cc(Cl)ccc5C)CC4)C3)c(C)o2)c1 (stereo not given)	nt	-26.4%	14.1µM*	?	0.7%	-33.3%
CCn1c2c(c3cc(Cl)ccc31)CCCC2=O	4.1%	-5.3%	85.9%	72.8%	139.9%	69.7%
NS(=O)(=O)c1ccc(CNC(=O)/C=C/c2ccccc2)cc1	26.7µM*	-1.5%	?	-2.1%[57.1 µM]	1.0%	-8.2%[11.4 µM]
Cc1ccccc1NC(=O)CC1SC(=NC2CCCCC2)NC1=O (stereo not given)	-5.3%	1.2%	-26.7%[59 µM]	9.7%	53.2%	-8.6%
COc1ccc(C(=O)NCc2ccc3[nH]c(C)cc3c2)cc1OC	-5.0%	?	35.5µM*	?	23.8%	-30.0%
CSc1nsc(/C=C/Nc2ccc(C(=O)O)cc2)c1C#N	?	-10.5%	12.6µM*	39.8µM*	?	?
Cn1c(=O)cc(N2CCN(C(=O)c3ccco3)CC2)[nH]c1=O	-3.1%	-21.2%	nt	4.1%	34.8%	-1.4%
O=C(CCS(=O)(=O)c1ccc(F)cc1)Nc1nc(-c2ccccn2)cs1	-7.7%	-21.5%	?	?	23.2%	5.4%
O=C(NCC(c1cccnc1)N1CCc2ccccc21)c1cccc(Br)c1 (stereo not given)	nt	1.8%	-4.2%[59 µM]	?	10.9%	-22.4%
O=C(CSc1nnc2ccccn12)NNC(=O)c1ccccc1F	7.7%	10.7%	nt	nt	11.0%	-4.8%
Cc1cccc(C2(c3cccc(C)c3)CC2C(=O)NCC2CCCO2)c1 (stereo not given)	26.7µM*	?	17.0%	0.0%	13.2%	79.4µM*
COc1ccc(/C(C)=N/NC(=O)CNC(=O)/C=C\c2ccccc2)c(OC)c1	-11.9%	2.0%	25.7%	?	15.8%	-12.1%
CCOC(=O)c1c(NC(=O)COc2ccc(Cl)cc2C)sc2c1CCCCC2	nt	?	6.31µM*	-6.1%	?	-19.6%
O=C(Nc1nccs1)c1cc([N+](=O)[O-])ccc1Cl	-9.0%	-1.2%	nt	-24.7%	23.9%	-13.6%
SMILES	PLK1 PBD block	VDR inh	G9a block	BAZ2B inh	HP1b binding inh	JMJD2A Tudor inh
Oc1csc(Cc2nc(-c3ccc4ccccc4c3)cs2)n1	-6.7%	2.1%	38.6%[12.7 µM]	-8.6%	5.1%	-18.0%
CCCCNC(=S)N1CCn2cccc2C1c1ccccc1 (stereo not given)	1.9%	23.2%	56.2µM*	nt	7.2%	-24.0%
CN1C(=O)/C(=C/c2ccco2)SC1=Nc1ccc(N2CCOCC2)cc1	-8.4%	-14.7%	7.08µM*	7.94µM*	?	-25.0%
COc1ccc(CNC(=O)c2n[nH]c3ccccc23)cc1OC	1.6%	-1.5%	9.9%	-3.2%	25.4%	2.1%
O=C(O)/C=C\C(=O)Nc1ccccc1N1CCN(c2ccccc2)CC1	-12.1%	-16.6%	44.7µM*	?	21.5%	-21.1%
COc1ccc(NC(=O)c2oc3ccccc3c2NC(=O)COc2ccc(C(C)C)cc2)c(OC)c1	nt	12.9%	4.0%[59 µM]	-4.0%	21.8%	-12.6%
COC(=O)NC(C(=O)OC)(C(=O)OC)c1ccccc1	nt	1.3%	nt	nt	nt	nt
Brc1c(CSc2nncn2-c2ccccc2)nc2ncccn12	-5.7%	-7.2%	56.2µM*	-36.1%	15.3%	-1.9%
COC(=O)c1sc(C(=O)OC)c(C(=O)OC)c1C(=O)OC	-1.3%	-2.5%	?	1.5%	42.6%	-1.4%
O=C(O)c1ccc(N/N=C/c2ccc(-c3cccc(Cl)c3)o2)cc1	?	-5.0%	?	?	16.4%	-24.3%[11.4 µM]
CCCS(=O)(=O)N1CC(=O)N(c2ccc(C)cc2C)C(C)(C(=O)NC2CCCCCC2)C1 (stereo not given)	nt	19.2%	-1.0%[59 µM]	-0.3%	17.4%	-13.5%
CC(=O)c1cccc(S(=O)(=O)N2CCC(C(=O)N(C)Cc3ccc(Cl)s3)CC2)c1	-2.4%	7.1%	15.3%[0.501 µM]	-2.2%	-2.1%	-24.5%
O=C(O)c1cccc(-n2sc3ccccc3c2=O)c1	1.19µM*	7.08µM*	7.3%[0.501 µM]	8.91µM*	73.2%	2.82µM*
COc1cc2c(cc1OC)C(COc1ccccc1OC)N(C(=O)C(C)(C)C)CC2 (stereo not given)	29.9µM*	0.2%	?	-0.9%	17.0%	-26.5%
O=c1[nH]c(=S)[nH]cc1S(=O)(=O)c1cccc(Cl)c1	-27.5%	-5.3%	39.8µM*	-15.9%	17.8%	-33.1%
